Data taken from PubChem BioAssay.
The source made the active and inactive calls. Unless noted, the rule behind the calls is not given here.

Legend:
[1] = HepG2 liver cancer cell viability effects, profiling panel, resazurin fluorescence, 24 h, PK04 Diversity Set (AID 1172); conditions: higher = more signal
[2] = basal S. cerevisiae growth modulation, no modifier, primary screen, OD600, strain BY4716, 24 h, basal condition (AID 1173); conditions: OD600, 24 h, higher = more signal, called active from +8 up or from −8 down
[3] = MM1S myeloma cell viability, profiling panel, resazurin fluorescence, basal, 24 h, PK04 Diversity Set (AID 1174); conditions: higher = more signal, called active from +8 up or from −8 down;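 note: MM1S multiple myeloma cell line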
[4] = target: Dihydroorotate dehydrogenase (quinone), mitochondrial (Plasmodium falciparum (isolate 3D7)) (UniProt Q08210); assay: PfDHODH enzyme inhibitors, primary screen, biochemical, C-terminal His tag, absorbance 600 nm (AID 1175); conditions: DCIP absorbance 600 nm, higher = more signal, called active from +8 up or from −8 down;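 note: recombinant parasite enzyme with a five histidine tag at its C terminus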
[5] = P. aeruginosa biofilm formation inhibitors, primary screen, strain PAO1, LB-PBS medium, absorbance 600 nm (AID 1176); conditions: P. aeruginosa PAO1 growth/biofilm, A600, 12 h; higher = more signal
[6] = S. cerevisiae RM11-1a growth modifiers, primary screen, strain RM11-1a, OD600, basal, 24 h (AID 1177); conditions: OD600, 24 h, higher = more signal, called active from +8 up or from −8 down;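 note: cultures grown under basal conditions with no added stressor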
[7] = E. coli acrAB mutant growth effects, primary screen, E. coli filamentation inducers, strain DRC39, OD650, 24 h (AID 1178); conditions: higher = more signal, called active from +8 up or from −8 down;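 note: growth measured as culture turbidity by optical density at 650 nm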
[8] = E. coli acrAB mutant growth effects, primary screen, E. coli filamentation inducers, strain DRC39, OD650, 48 h (AID 1179);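 note: screen aims at cell division blockers that make cells filament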; conditions: E. coli DRC39 delta-acrAB growth, higher = more signal, called active from +8 up or from −8 down
[9] = RPMI8226 myeloma cell viability, profiling panel, resazurin fluorescence, basal, 24 h, PK04 Diversity Set (AID 1180); conditions: higher = more signal;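 note: RPMI8826 multiple myeloma cell line at 5000 cells per well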
[10] = target: E3 ubiquitin-protein ligase XIAP (Homo sapiens) (UniProt P98170); assay: XIAP binders, primary screen, biophysical, small-molecule microarray, fluorescence 635 nm (AID 1181); conditions: small-molecule microarray binding, higher = more signal;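 note: score merges 667 nm emission and signal to noise over triplicate slides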
[11] = system: XIP peptide (Xip251-270) binding; assay: small-molecule binders of XIP peptide, primary screen, biochemical, small-molecule microarray, fluorescence 635/667 nm, 0.1 µg/mL protein (AID 1182); conditions: fluorescent protein binding, 635 nm, higher = more signal, called active from +8 up or from −8 down
XIP peptide (Xip251-270) = assay: small-molecule binders of XIP peptide, primary screen, biochemical, small-molecule microarray, fluorescence 635/667 nm, 0.5 µg/mL protein (AID 1183); conditions: small-molecule microarray binding, fluorescence 635 nm; higher = more signal
[12] = Plasmodium falciparum growth inhibition, primary screen, strain 3D7, DAPI fluorescence, 100 nL (AID 1184);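 note: parasites grown inside human red blood cells in medium with human serum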; conditions: P. falciparum 3D7 growth, 3 d, higher = more signal
[13] = target: Homeobox protein Hox-A13 (Mus musculus) (UniProt Q62424); assay: inhibitors of HoxA13-DNA binding, primary screen, biochemical, fluorescence polarization, labeled oligonucleotide (AID 1185); conditions: 15 min, higher = more signal, called active from +8 up or from −8 down
[14] = inhibitors of hydroxyurea-induced Chk1 phosphorylation, primary screen, imaging, HeLa, phospho-Chk1 antibody, percent positive cells (AID 1186); conditions: hydroxyurea-induced phospho-Chk1 immunofluorescence imaging, higher = more signal
[15] = inhibitors of hydroxyurea-induced Chk1 phosphorylation, primary screen, imaging, HeLa, phospho-Chk1 nuclear intensity (AID 1187); conditions: hydroxyurea-induced phospho-Chk1 immunofluorescence imaging, higher = more signal

Sequence of Dihydroorotate dehydrogenase (quinone), mitochondrial (Plasmodium falciparum (isolate 3D7)) (Q08210 whole entry, looked up): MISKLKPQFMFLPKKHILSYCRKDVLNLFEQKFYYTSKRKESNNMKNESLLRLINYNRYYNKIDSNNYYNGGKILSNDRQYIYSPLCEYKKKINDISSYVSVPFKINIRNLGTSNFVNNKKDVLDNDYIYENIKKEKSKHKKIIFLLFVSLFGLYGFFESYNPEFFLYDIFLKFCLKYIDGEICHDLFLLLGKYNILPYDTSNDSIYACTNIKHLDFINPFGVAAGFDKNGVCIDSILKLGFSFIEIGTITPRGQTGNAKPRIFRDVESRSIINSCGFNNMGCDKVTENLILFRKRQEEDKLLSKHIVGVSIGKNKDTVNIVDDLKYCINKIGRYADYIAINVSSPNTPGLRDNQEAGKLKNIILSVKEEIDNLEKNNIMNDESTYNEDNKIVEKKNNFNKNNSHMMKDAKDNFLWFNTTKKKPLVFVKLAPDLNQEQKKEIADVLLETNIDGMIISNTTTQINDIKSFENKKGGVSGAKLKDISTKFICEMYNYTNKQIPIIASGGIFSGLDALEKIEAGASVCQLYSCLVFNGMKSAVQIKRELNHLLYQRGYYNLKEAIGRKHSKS
Sequence of E3 ubiquitin-protein ligase XIAP (Homo sapiens) (P98170 whole entry, looked up): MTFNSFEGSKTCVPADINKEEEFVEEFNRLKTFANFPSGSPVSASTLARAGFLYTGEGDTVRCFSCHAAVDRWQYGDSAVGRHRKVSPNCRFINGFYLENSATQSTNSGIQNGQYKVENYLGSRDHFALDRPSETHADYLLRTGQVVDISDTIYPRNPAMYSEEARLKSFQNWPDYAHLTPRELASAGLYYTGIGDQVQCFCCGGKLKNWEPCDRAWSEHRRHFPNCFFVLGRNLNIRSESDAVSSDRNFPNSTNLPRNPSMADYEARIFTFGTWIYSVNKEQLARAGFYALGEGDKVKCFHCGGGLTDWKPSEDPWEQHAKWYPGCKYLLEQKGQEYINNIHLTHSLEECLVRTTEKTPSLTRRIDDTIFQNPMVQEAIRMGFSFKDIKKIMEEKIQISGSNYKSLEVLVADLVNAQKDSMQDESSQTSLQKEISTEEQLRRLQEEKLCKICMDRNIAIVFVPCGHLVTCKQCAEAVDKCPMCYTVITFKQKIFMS
Sequence of Homeobox protein Hox-A13 (Mus musculus) (Q62424 whole entry, looked up): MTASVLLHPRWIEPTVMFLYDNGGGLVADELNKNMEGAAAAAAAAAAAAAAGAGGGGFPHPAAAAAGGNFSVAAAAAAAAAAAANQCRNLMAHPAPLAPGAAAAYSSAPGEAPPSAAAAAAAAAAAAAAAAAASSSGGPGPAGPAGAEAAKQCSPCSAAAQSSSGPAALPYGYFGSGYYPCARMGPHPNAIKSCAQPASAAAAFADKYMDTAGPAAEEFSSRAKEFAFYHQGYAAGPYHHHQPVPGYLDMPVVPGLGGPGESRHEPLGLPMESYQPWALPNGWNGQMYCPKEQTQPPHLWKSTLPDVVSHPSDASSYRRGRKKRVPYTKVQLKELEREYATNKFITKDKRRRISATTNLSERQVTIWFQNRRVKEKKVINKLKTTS

OCC1CC(c2ccccc2)=NO1 (stereo not given)
z-score [1]: -0.107
z-score [2]: -1.09 (inactive)
z-score [3]: -0.85 (inactive)
composite z-score [4]: -0.17 (inactive)
z-score [5]: -0.201 (inactive)
z-score [6]: 0.309 (inactive)
z-score [7]: -0.075 (inactive)
z-score [8]: 0.194 (inactive)
z-score [9]: 0.886
composite z-score [10]: -0.158
composite z-score [11]: -0.336 (inactive)
composite z-score (XIP peptide (Xip251-270)): -0.118
z-score [12]: 0.308
z-score [13]: 0.0368 (inactive)
z-score [14]: -0.582 (inactive)
z-score [15]: -0.0558 (inactive)

C=CC1c2cc(O)c(OC)cc2CCN1Cc1cc2c(cc1Br)OCO2 (stereo not given)
z-score [1]: -1.95
z-score [2]: -12.5 (active)
z-score [3]: -2.21 (inactive)
composite z-score [4]: -7.6 (inactive)
z-score [5]: -0.0065 (inactive)
z-score [6]: -2.09 (inactive)
z-score [7]: -0.929 (inactive)
z-score [8]: -1.69 (inactive)
z-score [9]: -2.82
composite z-score [10]: -0.0525
composite z-score [11]: 1.31 (inactive)
composite z-score (XIP peptide (Xip251-270)): 0.962
z-score [12]: -2.14
z-score [13]: -5.73 (inactive)
z-score [14]: -0.103 (inactive)
z-score [15]: -0.0965 (inactive)

CN(C)CCCNC(=O)[C@@H]1c2ccccc2C(=O)N(Cc2ccccc2Cl)[C@H]1c1ccc(CO)cc1
z-score [1]: 0.248
z-score [2]: -0.433 (inactive)
z-score [3]: 0.608 (inactive)
composite z-score [4]: 0.411 (inactive)
z-score [5]: 0.0561 (inactive)
z-score [6]: -0.39 (inactive)
z-score [7]: 0.206 (inactive)
z-score [8]: -0.2 (inactive)
z-score [9]: 0.179
composite z-score [10]: -0.02
composite z-score [11]: 0.596 (inactive)
composite z-score (XIP peptide (Xip251-270)): 0.285
z-score [12]: -0.424
z-score [13]: -2.58 (inactive)
z-score [14]: 0.0357 (inactive)
z-score [15]: 0.0322 (inactive)

CC(C)(C)OC(=O)CC[C@]1(C(=O)NCC(O)CO)N=C(c2ccc(OCCCO)cc2)O[C@H]1c1ccccc1 (stereo not given in full)
z-score [1]: 0.309
z-score [2]: -1.84 (inactive)
z-score [3]: 1.04 (inactive)
composite z-score [4]: -1.89 (inactive)
z-score [5]: 0.882 (inactive)
z-score [6]: -0.87 (inactive)
z-score [7]: 1.41 (inactive)
z-score [8]: 0.419 (inactive)
z-score [9]: 0.949
composite z-score [10]: -0.0203
composite z-score [11]: 0.0294 (inactive)
composite z-score (XIP peptide (Xip251-270)): 0.628
z-score [12]: -1.74
z-score [13]: -4.14 (inactive)
z-score [14]: -0.703 (inactive)
z-score [15]: -0.886 (inactive)

CN1C(=O)C2C=CC(C(O)c3ccc(F)cc3)N(Nc3ccccc3)C2C1=O (stereo not given)
z-score [1]: -1.05
z-score [2]: 0.544 (inactive)
z-score [3]: -1.24 (inactive)
composite z-score [4]: 0.869 (inactive)
z-score [5]: 0.944 (inactive)
z-score [6]: 1.38 (inactive)
z-score [7]: -1.03 (inactive)
z-score [8]: -0.894 (inactive)
z-score [9]: -1.58
composite z-score [10]: 0.0761
composite z-score [11]: 0.477 (inactive)
composite z-score (XIP peptide (Xip251-270)): 0.466
z-score [12]: -0.102
z-score [13]: -2.9 (inactive)
z-score [14]: 0.264 (inactive)
z-score [15]: -0.232 (inactive)
